{"source": "ChEMBL document CHEMBL3988442", "about": "“University of Dundee, Small-Polar-MMV Screening Library” (2021)", "note": "Screen size: about 48,000 compounds; about 13,000 (27%) showed an effect of 50% or more. This is one part of the list.", "data": [{"test_system": "Wolbachia pipientis", "experiment": "Anti-Wolbachia Cell-Based Screen", "type": "functional", "design": "scale not given: in the data most compounds retested in dose-response had high values", "conditions": "5 µM", "units": {"Percent Effect": "%"}, "values": [{"compound": "CC(=O)c1cnc(NCCc2csc(-c3cnccn3)n2)nc1C", "Percent Effect": -3.465}, {"compound": "CCOc1ccc(C(=O)N2CCCCC2Cn2nc(C)cc2C)cn1", "note": "(centres undefined)", "Percent Effect": 118.2}, {"compound": "COc1ccc(CN2C[C@H](N3CCCC3=O)[C@@H]3OCCC[C@@H]32)cc1.O=C(O)C(F)(F)F", "Percent Effect": 8.325}, {"compound": "CN1CC2(CCCN(Cc3ccc(Oc4ccccc4)cc3)C2)OC1=O", "note": "(centres undefined)", "Percent Effect": 64.08}, {"compound": "COc1ccnc(N2CCN(Cc3ncc(-c4ccccc4)o3)CC2)n1", "Percent Effect": -5.442}, {"compound": "NC(=O)CCN(CC(=O)NCc1ccccn1)c1ccc(F)cc1", "Percent Effect": 119}, {"compound": "O=C(O)C(F)(F)F.O=C(c1ccco1)N1CCCC2(CN(Cc3ccsc3)CCO2)C1", "note": "(centres undefined)", "Percent Effect": 0.02281}, {"compound": "NC(=O)c1csc(N2CCCC(c3nc4ccccc4[nH]3)C2)n1", "note": "(centres undefined)", "Percent Effect": 1.485}, {"compound": "Cc1nc(C)c(C(=O)N2CCCC2(C)C(=O)NC2CCCC2)s1", "note": "(centres undefined)", "Percent Effect": 95.95}, {"compound": "Cc1ccc(C(NC(=O)C2CC2)c2cccc(S(C)(=O)=O)c2)cc1", "note": "(centres undefined)", "Percent Effect": 85.76}, {"compound": "Cc1nc(C)n(CC2CN(c3ncccn3)Cc3nccn3C2)n1", "note": "(centres undefined)", "Percent Effect": 9.978}, {"compound": "CC1CCCN(c2ccccc2OCC(=O)NC2CCOCC2)C1", "note": "(centres undefined)", "Percent Effect": 10.97}, {"compound": "COCCNC(=O)c1cc(S(=O)(=O)N2CCCCCC2)cs1", "Percent Effect": 97.81}, {"compound": "CC(C)NC(=O)N1CCCC2(CCCCN2)C1", "note": "(centres undefined)", "Percent Effect": -45.21}, {"compound": "CSc1ccc(NCC(=O)NC(=O)NCC(F)(F)F)cc1F", "Percent Effect": 2.815}, {"compound": "Cc1cc(C)c2nc(CN3CCC(C#N)CC3)cc(O)c2c1", "Percent Effect": -6.492}, {"compound": "N#Cc1cc(S(N)(=O)=O)ccc1NC1CCc2ccc(F)cc21", "note": "(centres undefined)", "Percent Effect": -1.199}, {"compound": "COc1ccc(C(=O)NCCNC(=O)c2cncnc2C)cc1", "Percent Effect": -1.399}, {"compound": "Cc1cc(C)n(C2CCN(Cc3nc4ccccc4n3C)CC2)n1", "Percent Effect": 188.5}, {"compound": "CC(C)N(C)C(=O)C1=NOC2(CCN(C(=O)c3ccncc3)C2)C1", "note": "(centres undefined)", "Percent Effect": 5.935}, {"compound": "Cc1cc(C)c(C(=O)Nc2cccc(CN3CCC(CO)CC3)c2)o1", "Percent Effect": 132.4}, {"compound": "CCc1ccccc1NC(=O)N1CCn2cnc(COC)c2C1", "Percent Effect": 1.009}, {"compound": "Cc1cc(C(=O)N2CCC(C)CC2)ccc1NS(C)(=O)=O", "Percent Effect": 7.517}, {"compound": "Cc1ccccc1CC(=O)N1CCc2c(ncnc2N2CCOCC2)C1", "Percent Effect": 2.572}, {"compound": "COc1cc(Oc2ccc(C(F)(F)F)cn2)ccc1CN1CCCC1", "Percent Effect": 2.757}, {"compound": "O=c1ccc(-n2ccnc2)nn1CCNS(=O)(=O)c1ccc(Cl)s1", "Percent Effect": 9.208}, {"compound": "COC(=O)CSc1nnc(CCNC(=O)OC(C)(C)C)o1", "Percent Effect": 120.8}, {"compound": "Cc1n[nH]c(C)c1CCNC(=O)C1CCCN(Cc2ccco2)C1", "note": "(centres undefined)", "Percent Effect": -10.07}, {"compound": "CCn1cc2c(n1)CN(Cc1ccc(F)cc1)CC2COCC1CC1.O=C(O)C(F)(F)F", "note": "(centres undefined)", "Percent Effect": -4.171}, {"compound": "CS(=O)(=O)N1CCO[C@H]2[C@@H](Oc3ncccc3F)CC[C@@H]21.O=C(O)C(F)(F)F", "Percent Effect": 100.8}, {"compound": "COc1ccc(CN2CCc3ncnc(OC(C)C)c3CC2)cc1.O=C(O)C(F)(F)F", "Percent Effect": -22.8}, {"compound": "CN(C)S(=O)(=O)N1CCC(c2c(C(N)=O)sc3ccccc23)C1", "note": "(centres undefined)", "Percent Effect": 94.67}, {"compound": "COc1ccc(C(N)=O)cc1NCc1noc(-c2ccsc2)n1", "Percent Effect": 0.901}, {"compound": "COCCN(Cc1sccc1C)Cc1nccn1CCOC", "Percent Effect": 4.16}, {"compound": "CN(Cc1ccccn1)c1nccc(N2CCN[C@H]3CS(=O)(=O)C[C@H]32)n1", "Percent Effect": -6.376}, {"compound": "CSC(C)Cc1c(-c2ccccc2)ncn1CCCNc1cccnc1", "note": "(centres undefined)", "Percent Effect": -5.851}, {"compound": "CC1=N[C@@]2(CC[C@@H]3CN(CC4CC4)C[C@@H]32)C(=O)N1CC1CC1.O=C(O)C(F)(F)F", "Percent Effect": 106.2}, {"compound": "COc1cccc(COCC(=O)N2CCC(CC(N)=O)CC2)c1", "Percent Effect": -12.19}, {"compound": "Cc1noc(C2CCN(C(=O)CCNc3ncccn3)CC2)n1", "Percent Effect": 14.51}, {"compound": "Cc1nc(COC[C@]23COC[C@H]2CN(Cc2ccoc2)C3)cs1.O=C(O)C(F)(F)F", "Percent Effect": -5.417}, {"compound": "O=S(=O)(CCCN1CCCCC1Cn1cncn1)c1ccccc1", "note": "(centres undefined)", "Percent Effect": 108.5}, {"compound": "O=C(N[C@@H]1CN(CCc2ccc(F)cc2)C[C@H]1O)c1cscn1", "Percent Effect": 115.2}, {"compound": "CS(=O)(=O)c1ccc(CNC(=O)N2CCC(C(N)=O)C2)cc1", "note": "(centres undefined)", "Percent Effect": -0.5949}, {"compound": "O=C(O)Cc1cnc(-c2c(Cl)cccc2Cl)s1", "Percent Effect": 122.5}, {"compound": "O=C1CC(N(C(=O)c2ccc(-n3cccc3)cc2)C2CC2)C(=O)N1", "note": "(centres undefined)", "Percent Effect": -5.765}, {"compound": "Cc1cc(NCCS(C)(=O)=O)n2nc(C)cc2n1", "Percent Effect": -11.18}, {"compound": "CC(C)(C)n1nc(C2CC2)cc1C(=O)NCC1(C(N)=O)CCOCC1", "Percent Effect": 3.596}, {"compound": "CCCN1CCc2[nH]nc(C(=O)N3CCNC(=O)C3)c2C1.O=C(O)C(F)(F)F.O=C(O)C(F)(F)F", "Percent Effect": -12.08}, {"compound": "Cn1ccnc1COc1ccc(CN2CCC(C(N)=O)CC2)cc1", "Percent Effect": 122.5}, {"compound": "CCOCC1CN(Cc2cnn(C)c2)Cc2nn(C)cc21.O=C(O)C(F)(F)F", "note": "(centres undefined)", "Percent Effect": -12.04}, {"compound": "COc1ccc(C2CCCN2c2cnccn2)c(OC)c1", "note": "(centres undefined)", "Percent Effect": 8.264}, {"compound": "O=S(=O)(CCN1CCOC(Cn2cncn2)C1)c1ccccc1", "note": "(centres undefined)", "Percent Effect": -0.6358}, {"compound": "CCn1nnc2c1C(COCCN(C)C)CN(S(=O)(=O)CC)C2.O=C(O)C(F)(F)F", "note": "(centres undefined)", "Percent Effect": -14.6}, {"compound": "CN(CCC(=O)N1CCCC(Cc2cccnc2)C1)Cc1cccnc1", "note": "(centres undefined)", "Percent Effect": 128.2}, {"compound": "OC1(CNCCSc2ccccn2)CCCNC1", "note": "(centres undefined)", "Percent Effect": -44.86}, {"compound": "Cc1cccc(CN2C(=O)CO[C@@H]3CN(C4CCOCC4)C[C@H]32)c1.O=C(O)C(F)(F)F", "Percent Effect": 109.7}, {"compound": "Cc1nnc(CN2CCC(Oc3ccc(C)c(C)c3)CC2)o1", "Percent Effect": -18.16}, {"compound": "CCC(Nc1nc(C(F)(F)F)nc2ccccc12)C(=O)O", "note": "(centres undefined)", "Percent Effect": 14.92}, {"compound": "Cn1cc(C(=O)N2C[C@@H]3COC[C@]3(COCc3cccnc3)C2)cn1", "Percent Effect": 5.656}, {"compound": "CCC(=O)NCC(=O)NCC(C)(C)c1cccc(Br)c1", "Percent Effect": 13.04}, {"compound": "COc1cccc(S(=O)(=O)CCN2CCCN(C(C)=O)CC2)c1", "Percent Effect": -4.305}, {"compound": "O=C(N1CCCC1)N1CCOCC2(C1)CN(c1ccccc1)C(=O)CO2", "note": "(centres undefined)", "Percent Effect": 96.63}, {"compound": "O=C1NCCCCC1NC(=O)C1(c2ccccc2)CCOCC1", "note": "(centres undefined)", "Percent Effect": -10.73}, {"compound": "CC1CN(C(=O)c2ccnc(OCCN(C)C)c2)c2ccccc21", "note": "(centres undefined)", "Percent Effect": 5.142}, {"compound": "COc1cccc(OC2CN(C(=O)CCn3cnnn3)C2)c1", "Percent Effect": -0.2846}, {"compound": "CCN(C(=O)CN1CCC(c2cc3ccccc3[nH]2)CC1)C1CC1", "Percent Effect": -6.072}, {"compound": "O=C(O)C(F)(F)F.O=C(c1cscn1)N1CCC2(CN(Cc3nccs3)C2)C1", "Percent Effect": 5.214}, {"compound": "CC(C)(C)C(=O)NCCC(=O)Nc1cc(C#N)cn1C(C)(C)C", "Percent Effect": -12.46}, {"compound": "Cc1cnc(C(=O)N(CCN(C)C)Cc2ccc(Cl)cc2)cn1", "Percent Effect": 18.7}, {"compound": "CC(C)CN1CCNC(=O)C12CCN(S(=O)(=O)c1ccc(F)cc1)CC2", "Percent Effect": -14.33}, {"compound": "CCOc1ccccc1-c1cc2c(cc1C(N)=O)OCO2", "Percent Effect": -7.69}, {"compound": "COc1ccccc1OCC(=O)NCc1ncc(C)c(OC)c1C", "Percent Effect": 12.71}, {"compound": "Cc1oc(-c2ccsc2)nc1CNCCn1cccn1", "Percent Effect": -19.09}, {"compound": "CN(C)CCCC(=O)N1C[C@H]2CC[C@@H]1CN(Cc1ccccc1)C2", "Percent Effect": -3.863}, {"compound": "Nc1cc2c(nn1)CCN(C(=O)CC1CCCC1)C2", "Percent Effect": -4.566}, {"compound": "COCCn1cc(NC(=O)N(CCC(N)=O)Cc2ccccc2)cn1", "Percent Effect": -7.009}, {"compound": "FC(F)(F)COCCN1CCN(c2ccc3nncn3n2)CC1", "Percent Effect": -1.16}, {"compound": "CC(=O)N1CCCC1c1nnn2cc(-c3ccncc3)ccc12.O=C(O)C(F)(F)F", "note": "(centres undefined)", "Percent Effect": 7.793}, {"compound": "CN(C)c1cc(CNC(=O)Nc2nccs2)ccn1", "Percent Effect": 125}, {"compound": "O=C(O)C(F)(F)F.O=C(c1ccncc1)N1CCOC2(CCCN(c3nncs3)C2)C1", "note": "(centres undefined)", "Percent Effect": 123}, {"compound": "Cc1ccnc(NC(=O)C2CCCO2)c1", "note": "(centres undefined)", "Percent Effect": 0.6753}, {"compound": "CCn1nnc2c1C(COCCN(C)C)CN(Cc1ccco1)C2.O=C(O)C(F)(F)F.O=C(O)C(F)(F)F", "note": "(centres undefined)", "Percent Effect": 92.71}, {"compound": "CS(=O)(=O)c1nnc(NC(=O)CCc2ccc(Cl)s2)[nH]1", "Percent Effect": -11.44}, {"compound": "CCOC(=O)CC(C)Nc1nc(C(C)(C)C)nc2c1cnn2C", "note": "(centres undefined)", "Percent Effect": -7.754}, {"compound": "Cc1nn(C)cc1C(=O)N1CCCn2nc(CN3CC[C@H](F)C3)cc2C1", "Percent Effect": 10.52}, {"compound": "Cc1nccn1-c1cccc(C2CCCN2S(=O)(=O)c2cn(C)cn2)n1", "note": "(centres undefined)", "Percent Effect": -2.327}, {"compound": "COCCN(C/C=C/c1ccccc1)Cc1nccs1", "Percent Effect": -13.78}, {"compound": "CCCc1n[nH]c(C2CN(CC(=O)N(C)Cc3ccco3)CCO2)n1", "note": "(centres undefined)", "Percent Effect": -31.39}, {"compound": "CC(C(=O)N1CCc2ccccc21)N1CCc2cncnc2C1", "note": "(centres undefined)", "Percent Effect": 1.414}, {"compound": "CC(C)(C)c1noc(-c2nc3c([nH]2)CCCNC3=O)n1", "Percent Effect": 2.046}, {"compound": "O=C(CS(=O)(=O)Cc1ccccc1)NC1CCCCNC1=O", "note": "(centres undefined)", "Percent Effect": 109}, {"compound": "CCNC(=O)[C@@H]1C[C@@H](n2cc(CC3CCCCC3)nn2)CN1", "Percent Effect": 1.299}, {"compound": "CSc1cc2c(cc1NC(=O)NCC1CCOC1)OCCO2", "note": "(centres undefined)", "Percent Effect": 0.9768}, {"compound": "Cn1ccnc1SCCNC1CCN(c2nc3ccccc3s2)CC1", "Percent Effect": 0.5729}, {"compound": "Cn1cc(-c2nc(C(=O)N3CCCC3Cn3cccn3)cs2)cn1", "note": "(centres undefined)", "Percent Effect": 119.5}, {"compound": "CC(C)N1C[C@@H]2CN(C(=O)NCc3ccccc3)CCC[C@]2(C(=O)O)C1.O=C(O)C(F)(F)F", "Percent Effect": -4.508}, {"compound": "COCCC(=O)Nc1nccn1Cc1ccc(Br)cc1", "Percent Effect": -0.6439}, {"compound": "CCc1nc(CN(C)C2CCN(CC(=O)N3CCOCC3)C2)no1", "note": "(centres undefined)", "Percent Effect": 114.4}, {"compound": "CC(NC(N)=O)C(=O)NCc1ccnc(Oc2ccc(F)cc2)c1", "note": "(centres undefined)", "Percent Effect": -14.04}]}]}
